Some test systems named below: NCI-H23 lung; NCI-H522 lung; MDA-MB-231 breast; M14 melanoma; SK-MEL-5 melanoma; UACC-62 melanoma; LOX IMVI melanoma; CCRF-CEM leukemia; MOLT-4 leukemia; SR leukemia; OVCAR-8 ovarian; OVCAR-5 ovarian; OVCAR-4 ovarian; IGROV1 ovarian; HS 578T breast; NCI/ADR-RES ovarian; T-47D breast; MCF7 breast; HCT-116 colon; KM12 colon.
Common to all, as to experiment: NCI-60 one-dose screen, 48 h (100 = growth as untreated, 0 = no growth, -100 = all killed)
Common to all, as to conditions: 10 µM

Values joined by “and” are separate entries in the source; they are usually repeats but may differ in a detail not shown here. Equal values may be shown once. Compounds without any hit were thinned out: in the full panel of roughly 83,000, 20% have a hit.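 Percent growth is the endpoint: 0 to 100 indicates growth inhibition (40 means 60% inhibition), 0 means no net growth, and negative values indicate cell death.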 Active and inactive are the calls of the source. The calls were made as follows: active = growth percent below 10; inactive = the rest.

As to `C/C=C/CC(C)C(O)[C@H](NC(=O)[C@@H]1CCCN1C(=O)C(C)(C)NC(=O)CCCCCCCCC)C(=O)NC(C)(C)C(=O)N[C@@H](CCC(N)=O)C(=O)N[C@H](CCC(N)=O)C(=O)NC(C)(C)C(=O)NC(C)(C)C(=O)N[C@@H](CCC(N)=O)C(=O)N[C@H](CC(C)C)C(=O)N[C@H](CO)CC(C)C` (some centres not stated), the growth in the experiment with NCI-H23 lung was 37.1% (inactive) and -16.1% (active); with NCI-H522 lung, -41.2% (active) and -62.8% (active); with MDA-MB-231 breast, 6.89% (active) and -91.8% (active); in the experiment with M14 melanoma it was -31.6% (active) and -53.6% (active); in the experiment with SK-MEL-5 melanoma, -93.3% (active) and -92.8% (active); in the experiment with UACC-62 melanoma it was -0.972% (active) and -81.2% (active). The growth in the experiment on LOX IMVI melanoma is -78.5% (active) and -80.2% (active); in the experiment with CCRF-CEM leukemia, -12.7% (active) and -38.8% (active); with MOLT-4 leukemia it was -48.2% (active) and -23.8% (active); in the experiment on SR leukemia, -57.3% (active) and 12.2% (inactive); in the experiment with OVCAR-8 ovarian, 16.4% (inactive) and 4.24% (active); in the experiment with OVCAR-5 ovarian, 50.4% (inactive) and -66.8% (active). Besides, the growth in the experiment with OVCAR-4 ovarian was 60% (inactive) and 47.2% (inactive); with IGROV1 ovarian, 30.5% (inactive) and 5.27% (active); in the experiment with HS 578T breast, -36.6% (active) and -60.1% (active); with NCI/ADR-RES ovarian, 51.1% (inactive) and 4.23% (active); with T-47D breast it was 24.8% (inactive) and 10.8% (inactive); in the experiment on MCF7 breast, 2.98% (active) and -45.1% (active). Moreover, the growth was 13.1% (inactive) and 6.15% (active) in the experiment on HCT-116 colon; -75.9% (active) and -59% (active) in the experiment with KM12 colon.
For the molecule `CC1=C(CCC=NNC(N)=O)C2=C(C)C3(CC3)[C@@](C)(O)C(=O)C2=C1`, the growth was -35.2% (active) with NCI-H23 lung; -62% (active) in the experiment with NCI-H522 lung; -5% (active) in the experiment on MDA-MB-231 breast; -84.4% (active) with M14 melanoma; -80.6% (active) in the experiment with SK-MEL-5 melanoma; -54.9% (active) with UACC-62 melanoma. Besides, the growth in the experiment with LOX IMVI melanoma is -31.9% (active); in the experiment on CCRF-CEM leukemia, 26.6% (inactive); in the experiment with MOLT-4 leukemia, 47.2% (inactive); in the experiment on SR leukemia, 29.9% (inactive); in the experiment with OVCAR-8 ovarian it was -36.1% (active); in the experiment on OVCAR-5 ovarian, -6.93% (active). Further, the growth in the experiment on OVCAR-4 ovarian is -33.3% (active); in the experiment with IGROV1 ovarian, -17.8% (active); in the experiment on HS 578T breast it was -23.6% (active); in the experiment with NCI/ADR-RES ovarian, -18.1% (active); in the experiment with T-47D breast it was -9.73% (active); in the experiment with MCF7 breast, 6.29% (active). Also, the growth with HCT-116 colon was 1.32% (active); in the experiment on KM12 colon, 6.64% (active).
Take `COc1cc2c(cc1OC)[C@@H]1N(CC2)C(=O)c2ccccc2[C@@]1(C)C(=O)O`: the growth was 102% (inactive) in the experiment with NCI-H23 lung; 99.8% (inactive) in the experiment with NCI-H522 lung; 101% (inactive) in the experiment on MDA-MB-231 breast; 101% (inactive) in the experiment on SK-MEL-5 melanoma; 95.8% (inactive) in the experiment with UACC-62 melanoma; 105% (inactive) with LOX IMVI melanoma. Also, the growth was 105% (inactive) with CCRF-CEM leukemia; 108% (inactive) with MOLT-4 leukemia; 117% (inactive) in the experiment on SR leukemia; 104% (inactive) in the experiment with OVCAR-8 ovarian; 106% (inactive) with OVCAR-5 ovarian; 105% (inactive) in the experiment on OVCAR-4 ovarian. In addition, the growth in the experiment on IGROV1 ovarian was 106% (inactive); in the experiment with HS 578T breast, 108% (inactive); in the experiment on NCI/ADR-RES ovarian, 106% (inactive); in the experiment on T-47D breast, 116% (inactive); with MCF7 breast, 97.4% (inactive); with HCT-116 colon, 111% (inactive). The growth in the experiment on KM12 colon is 113% (inactive).
Regarding `CN1C(=O)[C@]23SSC1(C)C(=O)N2[C@H]1Nc2ccccc2C1([C@@]12c4ccccc4N[C@@H]1N1C(=O)C4(C)SS[C@]1(C(=O)N4C)[C@H]2O)[C@@H]3O` (some centres not stated), the growth with NCI-H23 lung is -66.4% (active); in the experiment with NCI-H522 lung, -84.4% (active); with MDA-MB-231 breast, -52.1% (active); in the experiment with M14 melanoma it was -90% (active); in the experiment with SK-MEL-5 melanoma, -99% (active); in the experiment with UACC-62 melanoma, -79.2% (active). Moreover, the growth was -89.9% (active) in the experiment on LOX IMVI melanoma; 1.4% (active) in the experiment with CCRF-CEM leukemia; -20.6% (active) in the experiment on MOLT-4 leukemia; 0.169% (active) with SR leukemia; -76.1% (active) in the experiment with OVCAR-8 ovarian; -66.2% (active) in the experiment with OVCAR-5 ovarian. For the same molecule, the growth in the experiment on OVCAR-4 ovarian was -98.7% (active); with IGROV1 ovarian it was -71.7% (active); in the experiment on HS 578T breast, -49.4% (active); in the experiment on NCI/ADR-RES ovarian, -19.4% (active); in the experiment with T-47D breast it was -81.3% (active); with MCF7 breast it was -77.4% (active). Further, the growth in the experiment with HCT-116 colon was -99.5% (active); in the experiment with KM12 colon it was -94.4% (active).
For the molecule `C=C1[C@@H](C)C2[C@H](Cc3ccccc3)NC(=O)[C@]23[C@H](OC(C)=O)/C=C/[C@@](C)(O)C(=O)[C@@H](C)C/C=C/[C@H]3[C@@H]1O` (some centres not stated), the growth in the experiment with NCI-H23 lung is 69.8% (inactive); in the experiment on NCI-H522 lung, 22.3% (inactive); in the experiment with MDA-MB-231 breast, 33% (inactive); in the experiment on M14 melanoma, 51.3% (inactive); in the experiment with SK-MEL-5 melanoma, 33.5% (inactive); with UACC-62 melanoma, 84.5% (inactive). Moreover, the growth is 1.65% (active) with LOX IMVI melanoma; 48.7% (inactive) with CCRF-CEM leukemia; 62.3% (inactive) in the experiment on MOLT-4 leukemia; 43.2% (inactive) in the experiment on SR leukemia; 74.6% (inactive) with OVCAR-8 ovarian; 96.1% (inactive) with OVCAR-5 ovarian. For the same molecule, the growth is 34.7% (inactive) in the experiment on OVCAR-4 ovarian; 8.46% (active) in the experiment with IGROV1 ovarian; 9.13% (active) in the experiment with HS 578T breast; 98.5% (inactive) with NCI/ADR-RES ovarian; 81.6% (inactive) with T-47D breast; 23.3% (inactive) with MCF7 breast. Moreover, the growth in the experiment on HCT-116 colon is 44.4% (inactive); with KM12 colon, 62.7% (inactive).
`C/C=C/CC(C)C(O)[C@H](NC(=O)[C@@H]1CCCN1C(=O)C(C)(C)NC(=O)CCCCCCCCC)C(=O)N[C@@](C)(CC)C(=O)N[C@@H](CCC(N)=O)C(=O)N[C@H](CCC(N)=O)C(=O)NC(C)(C)C(=O)NC(C)(C)C(=O)N[C@@H](CCC(N)=O)C(=O)N[C@H](CC(C)C)C(=O)N[C@H](CO)CC(C)C` (some centres not stated): the growth was 15.6% (inactive) and 49.3% (inactive) with NCI-H23 lung; -32.9% (active) and -26.1% (active) in the experiment on NCI-H522 lung; -32.1% (active) and 53.6% (inactive) in the experiment on MDA-MB-231 breast; -43.6% (active) and 20.4% (inactive) in the experiment with M14 melanoma; -54.6% (active) and 12.6% (inactive) with SK-MEL-5 melanoma; -19.1% (active) and 54.4% (inactive) with UACC-62 melanoma. Moreover, the growth with LOX IMVI melanoma is -57.3% (active) and 1.46% (active); in the experiment with CCRF-CEM leukemia, 14.7% (inactive) and 49.4% (inactive); in the experiment with MOLT-4 leukemia, 18.8% (inactive) and 54.7% (inactive); in the experiment on SR leukemia, -32.1% (active) and 8.34% (active); with OVCAR-8 ovarian, 5.65% (active) and 38.4% (inactive); in the experiment on OVCAR-5 ovarian, 2.04% (active) and 49.9% (inactive). In addition, the growth was 81% (inactive) and 87.9% (inactive) in the experiment with OVCAR-4 ovarian; 34% (inactive) and 72.2% (inactive) in the experiment on IGROV1 ovarian; -51.7% (active) and -15.4% (active) in the experiment with HS 578T breast; 19.7% (inactive) and 35.4% (inactive) in the experiment on NCI/ADR-RES ovarian; 28.6% (inactive) and 52% (inactive) in the experiment with T-47D breast; -2.63% (active) and 45.8% (inactive) with MCF7 breast. In addition, the growth in the experiment on HCT-116 colon was 33.5% (inactive) and 78.4% (inactive); with KM12 colon it was -32.5% (active) and 10.3% (inactive).
As to `CCCCCCCCCC(=O)N[C@@](C)(CC)C(=O)N1CCC[C@H]1C(=O)N[C@@H](CC(C)C)C(=O)N[C@@](C)(CC)C(=O)N[C@@H](CCC(N)=O)C(=O)N[C@H](CCC(N)=O)C(=O)NC(C)(C)C(=O)NC(C)(C)C(=O)N[C@@H](CCC(N)=O)C(=O)N[C@H](CC(C)C)C(=O)N[C@H](CO)CC(C)C`, the growth is -78.3% (active) and -84.7% (active) with NCI-H23 lung; -84% (active) and -82.6% (active) with NCI-H522 lung; -92.2% (active) and -98.5% (active) in the experiment with MDA-MB-231 breast; -80.7% (active) and -65.5% (active) in the experiment on M14 melanoma; -94.2% (active) and -97.9% (active) with SK-MEL-5 melanoma; -90.6% (active) and -99.6% (active) with UACC-62 melanoma. The growth was -87.8% (active) and -92.7% (active) in the experiment with LOX IMVI melanoma; -38.9% (active) and -40.9% (active) with CCRF-CEM leukemia; -50.5% (active) and -25.3% (active) in the experiment on MOLT-4 leukemia; -31.3% (active) and 16.2% (inactive) in the experiment with SR leukemia; -74.1% (active) and -63.2% (active) in the experiment on OVCAR-8 ovarian; -98.7% (active) and -100% (active) in the experiment with OVCAR-5 ovarian. Also, the growth in the experiment on OVCAR-4 ovarian was -38.1% (active) and -35.2% (active); in the experiment on IGROV1 ovarian it was -84.9% (active) and -85.5% (active); in the experiment on HS 578T breast, -70.1% (active) and -58.6% (active); with NCI/ADR-RES ovarian, -82.9% (active) and -77% (active); with T-47D breast it was -6.91% (active) and -59.3% (active); in the experiment on MCF7 breast it was -76.7% (active) and -77.6% (active). Further, the growth was -66.1% (active) and -29% (active) with HCT-116 colon; -90.6% (active) and -93.5% (active) in the experiment on KM12 colon.
For the molecule `COc1cc(OC)c(S(=O)(=O)N(CCCl)CCCl)cc1C(=O)/C=C/c1ccc(Cl)cc1`, the growth in the experiment with NCI-H522 lung was 83.5% (inactive); with MDA-MB-231 breast it was 67.1% (inactive); in the experiment on M14 melanoma, 68.4% (inactive); in the experiment on SK-MEL-5 melanoma, 87.1% (inactive); with UACC-62 melanoma it was 51.1% (inactive); in the experiment with CCRF-CEM leukemia, 16.4% (inactive). Moreover, the growth is 58.8% (inactive) in the experiment with MOLT-4 leukemia; 10.1% (inactive) in the experiment on SR leukemia; 59.8% (inactive) in the experiment with OVCAR-8 ovarian; 107% (inactive) in the experiment on OVCAR-5 ovarian; 83.4% (inactive) in the experiment with OVCAR-4 ovarian; 76.3% (inactive) in the experiment with IGROV1 ovarian. The growth in the experiment with HS 578T breast is 78.6% (inactive); in the experiment with NCI/ADR-RES ovarian, 52.3% (inactive); in the experiment with T-47D breast, 74.4% (inactive); with MCF7 breast, 15.8% (inactive); in the experiment with HCT-116 colon it was 49.2% (inactive); with KM12 colon, 23.4% (inactive).

Values taken from PubChem BioAssay (NCI).
